From PubChem BioAssay
Sampled rows, rich in hits. Any-hit rate of the full collection: about 9.6%.
HCT116 bCat-KO: primary screen for growth suppressors in beta-catenin knockout HCT116 cells (colon tumor, human); HCT116 beta-catenin knockout viability, CellTiter-Glo, 60 h; stronger effect = lower value; viability, % at 10 µM; actives 1.5% (n = 140,000); AID 818, 2007;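 active = viability at or under a set limit, the compound median less 4 SD, cut at about 6% in these data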;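 also: 0% = Hyamine 1622 control at 20 µM and 100% = untreated cell control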
PTEN del growth: growth suppression of PTEN-null HCT116, primary screen, cell-based, CellTiter-Glo | HCT116 PTEN-null viability, 60 h; stronger effect = lower value | viability, % at 10 µM | actives 1.2% (n = 140,000);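 active = viability at or below a set limit, 4 SD under the median of all tested compounds, cut at about 3.7% in these data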;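 also: PTEN knockout HCT116 line with beta catenin targeted HCT116 as companion control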
Autophagy mod: autophagy modulators in MEF cells, primary screen, imaging, high-content, MEF GFP-LC3 | MEF GFP-LC3 puncta imaging; test concentration mostly 10 µM | calls only at 10 µM (by protocol) | actives 0.98% (n = 190,000);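 active = percentage of spot-positive cells more than 3 SD above its plate mean, without a fluorescence outlier flag or 80% toxicity; inconclusive = no clear call, values can overlap the other calls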;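 also: spot-positive cell cutoff set from DMSO-treated cells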
Lmaj promast: Leishmania major promastigote growth inhibition, primary screen; Leishmania major promastigotes, resazurin fluorescence viability; inhibition, % at 10 µM; actives 9% (n = 200,000); in the data active = inhibition above about 50%;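 also: promastigotes grown with compound for 44 hours at 28 °C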
Insulin prom up: insulin promoter activators in MIN6 cells, imaging, high-content screening, mouse beta cells; MIN6 insulin promoter-GFP reporter; stronger effect = higher value; z-score at 5 µM; actives 0.3% (n = 190,000); AID 1625, 2009;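 active = z-score above 3 at 5 µM with at least 500 cells counted in the well; inconclusive = wells under 500 cells, flagged as cytotoxic or low count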
Insulin prom inh: inhibitors of insulin promoter-driven GFP, primary screen, imaging, TRM-6 cells (human fetal islet line), eGFP reporter, cell count | inhibition, % at 2 µM | actives 0.9% (n = 130,000) | reporter expression induced with tamoxifen;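 active = inhibition above the mean plus 3 SD, with well images judged a real hit on visual review, cut at about 60% in these data, passing the limit was not always enough; inconclusive = inhibition over the cutoff but images rejected on review; inactive = inhibition not above the cutoff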
The depositor's hits bear a star; i = inactive; u = inconclusive; x = no result given; + = active, no number.

SMILES	HCT116 bCat-KO	PTEN del growth	Autophagy mod	Lmaj promast	Insulin prom up	Insulin prom inh
Cc1nc2ccccn2c1C(=O)NCc1ccc2c(c1)OCO2	88.1	90.3	i	18.4	-5.57	x
Cc1ccc(SCc2ccc(C(=O)N3CCCCC3)cc2)cc1	x	x	i	-0.7	-0.24	35.7
O=C(Oc1cncc(Cl)c1)c1ccco1	90.3	100.8	i	-4.0	x	-6.9
O=C(Cc1ccccc1)Nc1ccc(C(=O)NCC2COc3ccccc3O2)cc1 (configuration not stated)	85.5	92.2	i	3.4	-0.37	55.9
CC(C)OC(=O)c1nnn(-c2nonc2N)c1CN1CCc2ccccc2C1	87.5	91.9	i	21.4	x	x
Cc1ccc(S(=O)(=O)N(Cc2ccccc2)c2ccccc2C(=O)NCc2cccnc2)cc1	73.8	80.0	i	64.3*	-0.7	-13.3
CCc1ccc(OCCCC(=O)NCc2ccco2)cc1	x	x	i	-6.1	0.15	x
CC(OC(=O)c1ccccc1Nc1ccc(SC(F)F)cc1)C(N)=O (configuration not stated)	68.4	69.0	i	55.1*	-0.53	-16.0
O=C(Nc1ccccc1)C1=C[C@@H](C2CCCCC2)C[C@@H](OCCCCO)O1	x	x	i	91.7*	-0.26	x
CCOC(=O)c1cnc2c(C)cccc2c1Nc1ccc(N2CCOCC2)cc1	82.5	79.6	i	42.5	-0.05	27.0
CCC(=O)c1ccc(OCCN2CCOCC2)cc1	87.9	95.7	i	-3.8	-0.03	37.5
COc1ccc2[nH]c(CN3CCC(CO)(CCOc4ccccc4)CC3)c(C)c2c1	x	x	+	88.2*	x	x
CCOc1ccc(Oc2ccc(Cl)cc2NC(=O)CCNC(C)=O)cc1	x	x	i	7.8	0.23	x
CCN(CC)CCNC(=S)NC(=O)c1cn(-c2ccccc2)nc1-c1ccc(OC)cc1	x	x	i	90.7*	-1.43	x
O=C(Cc1ccc(S(=O)(=O)N2CCCC2)s1)Nc1nc2c(s1)CCCC2	83.1	89.2	i	84.6*	0.7	-13.2
CCN(CC)CCOC(=O)/C=C/c1ccccc1	x	x	x	x	0.73	x
Cc1ccc(N/N=C(\Cc2nc3ccccc3[nH]2)c2ccccc2)cc1	16.4	13.8	i	88.0*	-0.06	-177.4
O=C(O)CC1S/C(=N/N=C/c2ccc(-c3ccc(Cl)c([N+](=O)[O-])c3)o2)NC1=O (configuration not stated)	x	x	i	-5.3	0.3	x
CC(C)C(=O)Nc1ccnc(-c2cccnc2)n1	96.8	96.2	i	4.2	x	-36.7
O=C(Oc1ccc([N+](=O)[O-])cc1)c1cncc(Br)c1	95.7	101.0	i	26.3	0.2	-17.2
COc1ccc2oc(=Nc3cccc(F)c3)c(C(N)=O)cc2c1	x	x	i	2.7	0.52	x
COCCn1c(SCC(=O)N2CCCCC2)nc2ccccc2c1=O	84.3	101.0	i	2.9	1.4	x
N=C(N)Cc1ccccc1Sc1ccccc1	78.1	71.7	i	98.1*	-0.06	15.4
O=C(NCc1ccncc1)c1ccc(Cl)c(S(=O)(=O)N2CCCCC2)c1	x	x	i	2.4	-0.73	x
CN1CCN(C(=O)c2ccc(Oc3ccc([N+](=O)[O-])cc3)cc2)CC1	x	x	i	-0.3	0.35	x
SMILES	HCT116 bCat-KO	PTEN del growth	Autophagy mod	Lmaj promast	Insulin prom up	Insulin prom inh
Cc1cc(O)ccc1N=Cc1c(C(F)(F)F)[nH][nH]c1=O	x	x	i	51.9*	-0.16	5.9
Cc1cc(C)nc(Sc2nc(C)nc3c2oc2ccccc23)n1	14.3	14.1	i	71.8*	0.18	x
O=C(COc1ccc(/C=N/NC(=O)c2cc3ccccc3o2)cc1Cl)Nc1ccccc1	2.8*	1.5*	i	-3.7	0.85	13.6
COc1ccc(O)c(C(=O)CC(=O)c2ccc(F)cc2)c1	67.8	56.8	i	52.5*	0.42	x
Cc1ccc(C)c(NC(=O)Cn2nc([N+](=O)[O-])c(Br)c2C)c1	20.0	11.7	i	73.3*	-0.43	0.0
COc1ccc(OC)c(NC(=O)c2c3c(nc4ccccc24)CCC3)c1	96.1	101.2	i	5.6	x	-25.0
CCc1cc(C(=O)O)c(NC(=O)C(c2ccccc2)c2ccccc2)s1	93.7	86.5	i	-2.0	-0.46	6.2
Cn1ccnc1SCC(=O)Nc1cccc(S(=O)(=O)N2CCCCC2)c1	x	x	i	4.2	-0.51	x
N#C/C(=C/c1ccc(-c2ccc(Br)cc2)o1)C(=O)NC1CCCCC1	61.3	63.1	i	80.7*	-0.9	39.5
Cc1cc(C)nc(-n2nc(C)c3c(C(F)(F)F)cc(=O)[nH]c32)n1	99.3	91.0	i	9.0	x	42.9
O=C(N/N=C/c1cccc([N+](=O)[O-])c1)c1cc2ccccc2o1	3.8*	2.2*	i	-3.4	0.2	x
CN(C)c1ccc(NC(=O)Cn2ncn3c(cc4ccccc43)c2=O)cc1	97.6	88.3	i	57.9*	0.79	x
COCCCNC(=O)c1cccs1	99.1	107.6	i	-2.0	-0.1	-28.6
Cc1ccc2nc(SCC(=O)c3ccc4c(c3)OCO4)[nH]c2c1	108.6	89.3	i	83.7*	-0.06	0.0
COc1cc(C(=O)N=c2sc3c(C)ccc(OC)c3n2C)cc(OC)c1OC	x	x	x	x	-2.56	x
c1ccc(COc2cccc(CNCc3cccs3)c2)cc1	98.3	98.6	i	98.3*	-0.39	x
Cc1cc(C)cc(NC(=S)NCC2CCN(C(C)c3ccccc3)C2)c1 (configuration not stated)	x	x	i	71.8*	0.33	x
O=C(C1CCCN(Cc2ccccc2)C1)N1CCCCC1 (configuration not stated)	84.1	88.5	i	-4.8	1.34	x
CSC1=C(C#N)C(c2ccc(C(C)C)cc2)CC(=O)N1 (configuration not stated)	93.9	98.7	i	-1.0	0.59	x
CC(=O)NC1C(=O)SC1(C)C (configuration not stated)	90.0	95.9	i	-0.6	0.94	87.5*
OCCN1CCN(CCCN2c3ccccc3Sc3ccc(Cl)cc32)CC1	1.5*	2.3*	i	96.2*	x	23.8
CCC1CCCCN1CCCNC(=O)C1CCN(S(=O)(=O)N2CCCCC2)CC1 (configuration not stated)	94.1	113.6	i	4.6	-0.43	-215.4
Cc1cc(C)n(-c2ncc3c(n2)N(CCO)CCOC3=O)n1	x	x	x	x	0.07	x
NC(=O)C(C(=O)/C=C/c1ccc(Cl)cc1)=C1SCCS1	x	x	x	x	0.2	x
O=C(N/N=C/c1ccc([N+](=O)[O-])o1)c1cn(-c2ccccc2)nc1-c1ccc(Cl)cc1	x	x	i	75.6*	-0.61	x
CSc1cccc(NC(=S)N(CCCN2CCCC2)Cc2cccs2)c1	x	x	i	99.5*	-1.08	-6.7
CC12CC(c3ccccc3O1)C(C(=O)N1CCOCC1)C(=O)N2 (configuration not stated)	97.9	104.5	i	-2.5	-0.04	71.4*
